Experimental data taken from PubChem BioAssay.
The source made the active and inactive calls. Unless noted, the rule behind the calls is not given here.

What was measured:
[1] = A549 cell viability effects, profiling panel, calcein-AM fluorescence, 48 h, basal (AID 1162); details: higher = more signal; note: test concentration not given here
[2] = adipocyte viability effects, profiling panel, cell-based, 3T3-L1 adipocytes, calcein-AM fluorescence, 48 h, basal (AID 1163); details: 3T3-L1 adipocytes viability, higher = more signal; note: test concentration not given here
[3] = HepG2 cell viability effects, profiling panel, calcein-AM fluorescence, 48 h, basal (AID 1164); details: higher = more signal; note: test concentration not given here
[4] = MM1S cell viability effects, profiling panel, calcein-AM fluorescence, 48 h, basal (AID 1165); details: higher = more signal;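 note: viability of MM1S multiple myeloma cells under basal unstimulated conditions; test concentration not given here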
[5] = basal RPMI8226 viability, no added stimulus, profiling panel, cell-based, calcein-AM fluorescence, 48 h, PK04 Diversity Set (AID 1166); details: RPMI8226 myeloma viability, higher = more signal;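 note: cells grown under basal conditions without added stimulus; test concentration not given here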
[6] = basal HepG2 mitochondrial membrane potential changes, profiling panel, cell-based, JC-1 fluorescence, 24 h, 100 nL compound (AID 1167); details: higher = more signal; note: test concentration not given here
[7] = basal 3T3-L1 adipocyte mitochondrial potential changes, profiling panel, cell-based, JC-1 fluorescence, 3T3-L1 adipocytes, 24 h, 100 nL compound (AID 1168); details: JC-1 mitochondrial fluorescence, higher = more signal, called active from +8 up or from −8 down; note: test concentration not given here
[8] = basal RPMI8226 mitochondrial membrane potential changes, profiling panel, cell-based, JC-1 fluorescence, 24 h, 100 nL compound (AID 1169); details: RPMI8226 myeloma, JC-1 mitochondrial potential fluorescence, higher = more signal; note: test concentration not given here
[9] = basal MM1S mitochondrial membrane potential changes, profiling panel, cell-based, JC-1 fluorescence, 24 h, 100 nL compound (AID 1170); details: higher = more signal; note: test concentration not given here
[10] = A549 lung cancer cell viability effects, profiling panel, resazurin fluorescence, 24 h, PK04 Diversity Set (AID 1171); details: higher = more signal, called active from +8 up or from −8 down; note: test concentration not given here
[11] = HepG2 liver cancer cell viability effects, profiling panel, resazurin fluorescence, 24 h, PK04 Diversity Set (AID 1172); details: higher = more signal; note: test concentration not given here
[12] = basal S. cerevisiae growth modulation, no modifier, primary screen, OD600, strain BY4716, 24 h, basal condition (AID 1173); details: OD600, 24 h, higher = more signal, called active from +8 up or from −8 down
[13] = MM1S myeloma cell viability, profiling panel, resazurin fluorescence, basal, 24 h, PK04 Diversity Set (AID 1174); details: higher = more signal, called active from +8 up or from −8 down;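 note: MM1S multiple myeloma cell line; test concentration not given here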
[14] = molecular target: Dihydroorotate dehydrogenase (quinone), mitochondrial (Plasmodium falciparum (isolate 3D7)) (UniProt Q08210); assay: PfDHODH enzyme inhibitors, primary screen, biochemical, C-terminal His tag, absorbance 600 nm (AID 1175); details: DCIP absorbance 600 nm, higher = more signal, called active from +8 up or from −8 down;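 note: recombinant parasite enzyme with a five histidine tag at its C terminus; test concentration not given here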
[15] = P. aeruginosa biofilm formation inhibitors, primary screen, strain PAO1, LB-PBS medium, absorbance 600 nm (AID 1176); note: test concentration not given here; details: P. aeruginosa PAO1 growth/biofilm, A600, 12 h; higher = more signal
[16] = S. cerevisiae RM11-1a growth modifiers, primary screen, strain RM11-1a, OD600, basal, 24 h (AID 1177); details: OD600, 24 h, higher = more signal, called active from +8 up or from −8 down;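 note: cultures grown under basal conditions with no added stressor; test concentration not given here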
[17] = E. coli acrAB mutant growth effects, primary screen, E. coli filamentation inducers, strain DRC39, OD650, 24 h (AID 1178); details: higher = more signal, called active from +8 up or from −8 down;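 note: growth measured as culture turbidity by optical density at 650 nm; test concentration not given here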
[18] = E. coli acrAB mutant growth effects, primary screen, E. coli filamentation inducers, strain DRC39, OD650, 48 h (AID 1179);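 note: screen aims at cell division blockers that make cells filament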; details: E. coli DRC39 delta-acrAB growth, higher = more signal, called active from +8 up or from −8 down
[19] = RPMI8226 myeloma cell viability, profiling panel, resazurin fluorescence, basal, 24 h, PK04 Diversity Set (AID 1180); details: higher = more signal;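 note: RPMI8826 multiple myeloma cell line at 5000 cells per well; test concentration not given here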
[20] = molecular target: E3 ubiquitin-protein ligase XIAP (Homo sapiens) (UniProt P98170); assay: XIAP binders, primary screen, biophysical, small-molecule microarray, fluorescence 635 nm (AID 1181); details: small-molecule microarray binding, higher = more signal;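 note: score merges 667 nm emission and signal to noise over triplicate slides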
Chain of E3 ubiquitin-protein ligase XIAP (Homo sapiens) (P98170 whole entry, looked up): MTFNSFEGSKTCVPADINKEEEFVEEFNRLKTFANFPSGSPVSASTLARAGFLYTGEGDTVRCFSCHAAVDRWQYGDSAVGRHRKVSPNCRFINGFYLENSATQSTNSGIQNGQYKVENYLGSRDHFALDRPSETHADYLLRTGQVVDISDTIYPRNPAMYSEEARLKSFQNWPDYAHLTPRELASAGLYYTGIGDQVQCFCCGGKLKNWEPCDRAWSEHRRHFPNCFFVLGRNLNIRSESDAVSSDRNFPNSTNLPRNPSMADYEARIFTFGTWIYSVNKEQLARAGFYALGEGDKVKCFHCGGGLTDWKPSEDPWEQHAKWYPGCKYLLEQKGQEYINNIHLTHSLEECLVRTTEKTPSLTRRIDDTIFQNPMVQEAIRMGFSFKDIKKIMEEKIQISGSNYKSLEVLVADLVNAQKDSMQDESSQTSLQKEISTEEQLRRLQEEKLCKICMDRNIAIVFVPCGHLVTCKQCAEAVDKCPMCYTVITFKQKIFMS

Chain of Dihydroorotate dehydrogenase (quinone), mitochondrial (Plasmodium falciparum (isolate 3D7)) (Q08210 whole entry, looked up): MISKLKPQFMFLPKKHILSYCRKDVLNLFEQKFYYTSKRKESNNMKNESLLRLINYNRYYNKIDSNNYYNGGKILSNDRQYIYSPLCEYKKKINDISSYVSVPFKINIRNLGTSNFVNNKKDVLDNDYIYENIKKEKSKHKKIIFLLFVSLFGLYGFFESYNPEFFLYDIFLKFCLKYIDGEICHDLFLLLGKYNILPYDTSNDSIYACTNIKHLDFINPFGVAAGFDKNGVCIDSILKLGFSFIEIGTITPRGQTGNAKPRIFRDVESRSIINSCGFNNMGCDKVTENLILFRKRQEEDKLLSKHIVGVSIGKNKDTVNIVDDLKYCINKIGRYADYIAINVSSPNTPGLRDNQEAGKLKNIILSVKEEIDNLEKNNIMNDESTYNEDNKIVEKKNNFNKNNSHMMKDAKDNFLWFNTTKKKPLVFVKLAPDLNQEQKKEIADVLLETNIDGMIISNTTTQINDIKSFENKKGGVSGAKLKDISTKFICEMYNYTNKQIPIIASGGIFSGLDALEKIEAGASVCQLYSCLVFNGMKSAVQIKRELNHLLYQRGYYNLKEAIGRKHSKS

COc1ccc(O[C@H]2C=C[C@@H](c3ccccc3)O[C@@H]2COC(=O)CCC(C)=NOC(C)CN2CCCc3nc(C)c(C)cc32)cc1 (stereo not given in full)
z-score [1]: 1.12
z-score [2]: 0.0929
z-score [3]: 0.919
z-score [4]: -1.2
z-score [5]: -0.63
z-score [6]: 1.54
z-score [7]: -0.0369 (inactive)
z-score [8]: -0.455
z-score [9]: -1.18
z-score [10]: 1.21 (inactive)
z-score [11]: 1.21
z-score [12]: -0.729 (inactive)
z-score [13]: -0.317 (inactive)
composite z-score [14]: -0.154 (inactive)
z-score [15]: -0.336 (inactive)
z-score [16]: 1.37 (inactive)
z-score [17]: 1.09 (inactive)
z-score [18]: 0.129 (inactive)
z-score [19]: 0.757
composite z-score [20]: -0.127

COc1ccc(O[C@@H]2[C@H](O)CO[C@@H]2C=Cc2ccccc2)cc1
z-score [1]: 0.069
z-score [2]: 1.72
z-score [3]: -0.0757
z-score [4]: -2.82
z-score [5]: -1.1
z-score [6]: 1.11
z-score [7]: 0.6 (inactive)
z-score [8]: 0.132
z-score [9]: 0.322
z-score [10]: -0.548 (inactive)
z-score [11]: -0.489
z-score [12]: -2.44 (inactive)
z-score [13]: 0.995 (inactive)
composite z-score [14]: -3.01 (inactive)
z-score [15]: 0.815 (inactive)
z-score [16]: -0.614 (inactive)
z-score [17]: -1.16 (inactive)
z-score [18]: -1.93 (inactive)
z-score [19]: 0.54
composite z-score [20]: 0.0975

COc1ccc(O[C@H]2C=C[C@@H](c3ccccc3)O[C@@H]2CON=CC[C@@H]2C=C[C@H](OC(C)=O)[C@@H](COC(C)=O)O2)cc1
z-score [1]: 0.0639
z-score [2]: -0.0129
z-score [3]: -0.555
z-score [4]: 0.306
z-score [5]: -1.17
z-score [6]: -1.33
z-score [7]: -0.112 (inactive)
z-score [8]: -0.0648
z-score [9]: 0.491
z-score [10]: -0.247 (inactive)
z-score [11]: 0.185
z-score [12]: 2.06 (inactive)
z-score [13]: -0.0893 (inactive)
composite z-score [14]: 0.0159 (inactive)
z-score [15]: 0.405 (inactive)
z-score [16]: 1.34 (inactive)
z-score [17]: 0.503 (inactive)
z-score [18]: -0.185 (inactive)
z-score [19]: -0.604
composite z-score [20]: 0.0391
